The panel holds about 83,000 compounds, 20% with a hit somewhere; the sample as a whole holds those more often.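 Step 1: grow cells in 96-well plates. Step 2: add test compound at a single concentration. Step 3: incubate 48 h. Step 4: record percent growth.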 A number with no mark means an inactive call. The source made the active and inactive calls. Rule for the calls: active = growth percent below 10; inactive = the rest.
Each compound was assayed on HL-60(TB) leukemia (assay: NCI-60 one-dose screen, 48 h (100 = growth as untreated, 0 = no growth, -100 = all killed)). Conditions: 10 µM unless noted.

Structure (SMILES) | growth
CN(C)CCN1C(=O)c2cccc3c(/C=C/CN4C(=O)c5cccc6cccc(c56)C4=O)ccc(c23)C1=O | 12.9%
Cc1ncc(C(=O)Nc2ccc(CN3CCN(C)CC3)c(C(F)(F)F)c2)cc1C#Cc1c(N)ncc2ccccc12 | -51.1% (active)
Cc1nc([P+](c2ccccc2)(c2ccccc2)c2ccccc2)c(N2CCCCC2)o1 | -2.68% (active)
C=C(C)[C@@H]1CC[C@]2(C(=O)N3CCN(C)CC3)CC[C@]3(C)[C@H](CC[C@@H]4[C@@]5(C)CCC(=O)C(C)(C)[C@@H]5CC[C@]43C)[C@@H]12 | 60.1%
NC(=NCCCOc1ccc(F)cc1)Nc1ccc(I)cc1 | 72.6%
COc1cc2nc3cc([N+](=O)[O-])ccc3c(NCCCNCC(C)(C)O)c2cc1OC | -0.733% (active)
O=C(/C=C\c1ccc(NCc2ccc(C(=O)O)cc2)cc1)CCl | 97.7%
CC(c1cc(Cl)ccc1O)c1cc(Cl)ccc1O | 34.1%
COc1ccc(-c2cc3c(nn2)-c2ccccc2C3=O)cc1 | 57.4%
CCCCCO/N=C\c1c2c(O)c3c(O)c(C)c4c(c3c1O)C(=O)C(C)(O/C=C\C(OC)C(C)C(OC(C)=O)C(C)C(O)C(C)C(O)C(C)/C=C\C=C(\C)C(=O)N2)O4 (stereo unspecified) | -6.96% (active)
COc1ccc2c(c1)c(-c1cc(-c3cn(C)c4ccc(OC)cc34)on1)cn2C | 101%
COC(=O)c1cnc2c(c1)Oc1ccccc1-c1ccnn1-2 | 98.3%
CCOC1(OCC)OC(c2ccccc2)=C(C#N)C(/C=C\c2ccccc2)C1(OCC)OCC (stereo unspecified) | 80.1%
CSc1nsc(N)n1 | 105%
Nc1c2c(nc3ccc(Cl)cc13)CC(c1ccc(O)cc1)CC2=O (stereo unspecified) | 18.9%
CCOC(=O)c1cn2ncnc(Oc3ccc(NC(=O)NCCN(C)C)c(Cl)c3)c2c1C | 98.6%
Cc1ccc2c(-c3cc(-c4ccccc4)nc(N)c3C#N)cc(=O)oc2c1 | 117%
COc1cc(Cl)cc(-c2nn(-c3cccc(NC(=O)c4ccc(Cl)c(Cl)c4)c3)cc2-c2ccncc2)c1 | 94.1%

Structure (SMILES) | growth
CCN(CC)C(CC(=O)c1ccccc1)C(=O)c1ccccc1 (stereo unspecified) | 63.5%
O=C(O)CN1C(=O)CCC1=O | 134%
Cn1c2c(c3ccc(Cl)c(Cl)c31)C(C#N)C(C)(C)NC2=O (stereo unspecified) | 69.3%
FC(F)(F)c1[nH]ncc1-c1nc2ccc3[nH]ncc3c2c2c1CCCC2 | -32.3% (active)
CCN(CC)CCNc1ccc(C)c2sc3cc(Cl)ccc3c(=O)c12 | 17%
COc1ccc(OC)c(CCn2cncc2-c2c[nH]c3cc(Br)ccc23)c1 | -9.46% (active)
CCOc1ccc(-n2nc(C(=O)Nc3cc(OC)c(OC)c(OC)c3)nc2-c2cc(OC)c(OC)c(OC)c2)cc1 | 98.2%
N#CC1=C(NC=O)Oc2c(ccc3ccccc23)C1c1ccccc1 (stereo unspecified) | 18.1%
C=C(C)[C@@H]1C[C@H](O)Cc2cc(Cl)cc(Cl)c2N1 | 112%
COC(=O)C(CCC(=O)CCl)N1C(=O)c2ccccc2C1=O (stereo unspecified) | 84.5%
C[C@H]1[C@H]2C3=CC[C@@H]4[C@@]5(C)C/C(=C/c6ccco6)C(=O)C(C)(C)[C@@H]5CC[C@@]4(C)[C@]3(C)CC[C@@]2(C(=O)N2CCOCC2)CC[C@@H]1C | 14.7%
Cc1ncc(C(=O)Nc2ccc(CN3CCN(C)CC3)c(C(F)(F)F)c2)cc1C#Cc1cnc2cccnn12 | -28.2% (active)
C=C(C)[C@@H]1CC[C@]2(C(=O)NC(COC(=O)C(Cl)Cl)(COC(=O)C(Cl)Cl)COC(=O)C(Cl)Cl)CC[C@]3(C)[C@H](CC[C@@H]4[C@@]5(C)CC[C@H](OC(C)=O)C(C)(C)[C@@H]5CC[C@]43C)[C@@H]12 | 16.7%
CCOC(=O)c1ccc(NC(=O)N2CC(C)OC(C)C2)cc1 (stereo unspecified) | 92.8%
COc1cc2ncnc(Nc3ccc(O)cc3)c2cc1OC | 83.5%
Clc1cc(Cl)cc(N2N=C(c3cccc(Nc4ccncc4)c3)CC2c2ccc(Br)cc2)c1 (stereo unspecified) | 17.3%
O=c1c2ccccc2sc2c(N3CCCC3)nc3ccccc3c12 | 99.1%
O=S(=O)(NCC[C@@H]1C[C@H]1c1ccc2ccccc2c1)c1ccc(C(F)(F)F)cc1 | 96.5%
